High-throughput results (PubChem)
A selection: hits, their analogues and other compounds. The true share with any hit is near 3.5%.
BoNT F protease: BoNT F light chain protease inhibition; Multiplex microsphere protease cleavage assay, flow cytometry; inhibition, % at 10 µM; 0.22% of 360,000 active; in the data active = inhibition above about 35%, passing the limit was not always enough; inconclusive = no clear call, values can overlap the other calls; also: plate controls were buffer without enzyme for full effect and enzyme alone for no effect
BJeLR viability: kills HRASV12-expressing BJeLR cells | BJeLR (HRASV12) viability, CellTiter-Glo ATP luminescence, 48 h | inhibition, % (no concentration beside the values) | 0.17% of 300,000 active | AID 1554; in the data active = inhibition above about 50%; inconclusive = no clear call, values can overlap the other calls
Bead autofluor: compound fluorescence in toxin protease inhibitor counterscreen | compound autofluorescence counterscreen, microsphere flow cytometry; active compounds read high | fluorescence intensity (concentration not given with the values) | 3.1% of 360,000 active; in the data active = fluorescence intensity above about 16000; inconclusive = no clear call, values can overlap the other calls
Anthrax LF inh2: blocks Bacillus anthracis lethal factor protease. P15917. multiplex microsphere protease cleavage assay, LF. inhibition, % at 10 µM. 0.12% of 360,000 active. AID 588501; also: plate controls were buffer without enzyme for full effect and enzyme alone for no effect
Target sequence (P15917 whole entry, looked up): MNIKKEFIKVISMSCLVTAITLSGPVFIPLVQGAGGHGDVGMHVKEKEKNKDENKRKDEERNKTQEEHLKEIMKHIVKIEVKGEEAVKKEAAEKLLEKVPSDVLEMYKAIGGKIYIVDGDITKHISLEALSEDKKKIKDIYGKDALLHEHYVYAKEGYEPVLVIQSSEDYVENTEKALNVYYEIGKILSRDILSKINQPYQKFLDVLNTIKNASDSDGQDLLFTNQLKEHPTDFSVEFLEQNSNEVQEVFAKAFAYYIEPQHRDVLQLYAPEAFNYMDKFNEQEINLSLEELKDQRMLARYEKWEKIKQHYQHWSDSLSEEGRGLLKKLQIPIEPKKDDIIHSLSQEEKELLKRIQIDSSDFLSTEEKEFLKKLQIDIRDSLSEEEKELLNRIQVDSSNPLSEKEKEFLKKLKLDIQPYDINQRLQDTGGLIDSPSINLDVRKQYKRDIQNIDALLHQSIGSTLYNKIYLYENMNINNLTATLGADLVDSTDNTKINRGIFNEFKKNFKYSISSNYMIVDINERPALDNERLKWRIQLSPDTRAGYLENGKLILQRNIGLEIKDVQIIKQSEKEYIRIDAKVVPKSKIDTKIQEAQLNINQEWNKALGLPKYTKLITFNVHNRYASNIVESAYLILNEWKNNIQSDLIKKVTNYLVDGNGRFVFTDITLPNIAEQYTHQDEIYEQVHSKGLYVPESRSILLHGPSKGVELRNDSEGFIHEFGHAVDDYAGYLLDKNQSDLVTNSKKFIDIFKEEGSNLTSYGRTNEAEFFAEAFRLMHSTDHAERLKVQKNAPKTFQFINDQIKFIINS
BoNT A protease: BoNT A light chain protease inhibition; 0.17% of 360,000 active; inhibition, % at 10 µM; multiplex microsphere protease substrate cleavage, flow cytometry; also: plate controls were buffer without enzyme for full effect and enzyme alone for no effect
An asterisk follows results filed as active; i = inactive; ? = inconclusive; . = not tested or not shown; ! = a repeat was not active. Rule as the data show it, unless noted: active = inhibition above about 30%; inconclusive = no clear call, values can overlap the other calls; inactive = below that.

SMILES | BoNT F protease | BJeLR viability | Bead autofluor | Anthrax LF inh2 | BoNT A protease
C=C1C(=O)O[C@@H]2C[C@@H](C)[C@@H]3C=CC(=O)[C@@]3(C)[C@@H](OC(=O)CC(=O)O[C@H]3[C@@H]4C(=C)C(=O)O[C@@H]4C[C@@H](C)[C@@H]4C=CC(=O)[C@]43C)[C@H]12 | -5 | 94* | 3432 | 0 | 1
CS(=O)(=O)Nc1ccc(C(=O)Nc2ccc3c(c2)OCCO3)cc1 | 2 | 5 | 20301* | 1 | 1
COc1ccccc1CC(=O)O/N=C(\N)Cc1cccc2ccccc12 | -1 | -13 | 22659* | 3 | 2
COC(=O)Cn1cnc2c(C#N)c3n(c2c1=O)CCCCC3 | 0 | 1 | 23066* | 1 | 0
COc1ccccc1N1CCN(C(=O)CSc2nc3ncnc(N)c3[nH]2)CC1 | 0 | -1 | 5596 | 4 | 0
COc1ccccc1C1C(C(=O)NCc2ccccc2)=C(C)Nc2ncnn21 (stereo unspecified) | -2 | 4 | 5946 | -10 | 0
CCOC(=O)C(Sc1nnc2c3ccccc3n(CC)c2n1)C(=O)OCC | 0 | 8 | 16233* | 0 | 0
CN1CCN(S(=O)(=O)c2ccc(NC(=O)c3ccccc3Cl)cc2)CC1 | . | -3 | . | . | .
Cc1cc(C)nc(NCC(O)CNc2ccccc2Cl)n1 (stereo unspecified) | -6 | 3 | 7171 | -4 | -2
CC(=O)C(Sc1nn(C)c(=S)s1)C(=O)Nc1ccccc1 (stereo unspecified) | 0 | 4 | 23581* | -3 | 0
O=C(Nc1ccn(Cc2ccccc2F)n1)c1ccc(COc2ccccc2Cl)cc1 | -2 | 2 | 19484* | -3 | 1
CCc1nc2c(OCc3ccc(F)c(F)c3)cccn2c1N(C)C(=O)c1cccs1 | -2 | . | 4039 | -3 | 0
CC(=O)NCCNC(=O)[C@H](Cc1ccccc1)NC(=O)c1cccs1 | -1 | -1 | 20647* | -5 | ?
COc1ccc(N2CCN(C(=O)Cc3ccc(-n4c(=O)[nH]c5ccccc5c4=O)cc3)CC2)cc1 | 10 | -5 | 4148 | -1 | -1
COc1cccc(-c2cc(C(=O)Nc3cc(C)n(Cc4ccc(Cl)cc4)n3)no2)c1 | -5 | 2 | 11138 | -1 | 0
CCc1ccc2c(c1)C(c1ccc(N3CCOCC3)cc1)=NNC(c1ccncc1)=N2 | -5 | 5 | 4664 | 3 | -1
CCN(CC)CCCN=C(C)c1c(O)n(C2CCCCC2)c(=O)[nH]c1=O | -4 | 6 | 16590* | -1 | 0
CC(C)(C)c1ccc(-c2csc(NNC3=NCCCCC3)n2)cc1 | -9 | 19 | 20221* | -2 | ?
COc1ccc(C2=NOC(C(=O)NCCN3CCOCC3)C2)cc1 (stereo unspecified) | 0 | -11 | 21268* | 0 | -2
COc1cccc(CN2CCNC(=O)C2CC(=O)N(C)Cc2cnccn2)c1OC (stereo unspecified) | -5 | 0 | 4716 | 3 | -2
CCOC(=O)N1CCN(C(=O)COc2cc(=O)n(C)c3ccccc23)CC1 | 1 | -1 | 14898 | -3 | 3
COc1ccc(CC(=O)NC(=S)Nc2cccc(CO)c2)cc1 | . | -1 | . | . | .
CCn1nnnc1-c1ccc(OC)c(S(=O)(=O)NCc2ccccc2)c1 | -5 | -10 | 3452 | -6 | 0
O=C(/C=C/c1ccc([N+](=O)[O-])cc1)Nc1cccc(S(=O)(=O)NC2=NCCCCC2)c1 | -2 | . | 3062 | 1 | 0
Cn1ncc(Cl)c1C(=O)N1CCN(c2ncccn2)CC1 | -2 | 12 | 2592 | 1 | 0
SMILES | BoNT F protease | BJeLR viability | Bead autofluor | Anthrax LF inh2 | BoNT A protease
Cc1cc(NC(=O)CSc2nnc(COc3cccc(C)c3C)n2Cc2ccco2)no1 | 3 | -1 | 15465 | -1 | ?
Cc1nnc(SCC(=O)N2CCC(C(=O)Nc3nccs3)CC2)n1Cc1ccccc1 | 0 | 4 | 4172 | 8 | 0
CC1(C(=O)NCc2ccccc2Br)CCN1C(=O)CCc1ccc(Cl)cc1Cl (stereo unspecified) | -2 | . | 3529 | 0 | 0
Cc1ccc(-c2nn(CC(=O)NCc3cc(-c4nn(C)c(=O)c5ccccc45)ccc3C)c(=O)c3ccccc23)cc1 | 2 | 125* | 3797 | -3 | 0
CCCCC(=O)Nc1ccc(C(=O)Nc2nnc(COC)s2)cc1 | 3 | -12 | 21834* | -9 | 3
O=C(c1ccco1)N1CCN(CC2CC3C=CC2C3)CC1 (stereo unspecified) | 2 | . | 20016* | 0 | 1
CCCCNC(=O)C(CC)Sc1nc2sc(C(=O)OC)c(C)c2c(=O)n1N (stereo unspecified) | -2 | -2 | 10263 | 7 | -1
Cc1ccc(-c2nn(C)c(=O)c3ccccc23)cc1S(=O)(=O)N1CCCC1 | -2 | 6 | 5862 | -7 | 0
O=C(/C=C/c1ccc([N+](=O)[O-])cc1)Nc1cccc(C(=O)Nc2ccccc2C(=O)O)c1 | 10 | -1 | 3665 | -4 | 0
O=C(Cc1c(C(=O)O)[nH]c2ccccc12)Nc1ccc2c(c1)OCO2 | -4 | -12 | 16805* | -3 | 0
CCC(C)(C)n1nnnc1C(c1cc2cc(C)cc(C)c2[nH]c1=O)N1CCCC1 (stereo unspecified) | 2 | . | 10428 | 7 | 10
CCOC(=O)c1c(NC(=S)Nc2ccccc2)sc2c1CCN(CC)C2 | 2 | 9 | 9132 | 31* | 18
O=C(NCCCCCCNC(=O)c1ccc(Br)s1)c1ccc(Br)s1 | 0 | -3 | 23002* | 0 | 0
COC(=O)c1ccc2c(=O)n(NC(C)=O)c(=S)[nH]c2c1 | -5 | -11 | 23622* | -3 | -2
O=C(O)CNS(=O)(=O)c1cccc2nsnc12 | 0 | -1 | 22948* | 4 | 2
Cc1ccc2nc(C)cc(C(=O)NC3CCCCCC3)c2c1 | 2 | . | 2914 | -8 | 0
O=C(COC(=O)c1ccc(Br)o1)NCC1CCCO1 (stereo unspecified) | 5 | -12 | 21346* | 2 | 3
Brc1ccc(-c2csc(NNC3=NCCCCC3)n2)cc1 | -33 | 10 | 4071 | -2 | 0
CCOC(=O)C1=CCC(c2ccc(Cl)cc2)N(S(=O)(=O)c2ccc(C)cc2)C1 (stereo unspecified) | 1 | . | 4149 | 0 | 0
O=C(Cn1nc(-c2ccccc2)ccc1=O)NCC1COCCO1 (stereo unspecified) | 7 | 13 | 19171* | -5 | 4
CC(=O)Nc1cc(C(N)=O)c(Cl)cc1Cl | i | 6 | ? | -240 | ?
Nc1cc(=O)[nH]c(SCC(=O)N2CCCc3ccccc32)n1 | -8 | -4 | 16983* | -2 | -2
CCn1c2ccccc2c2nnc(SCC(=O)Nc3ncccn3)nc21 | 3 | 2 | 21373* | -1 | ?
COc1cc(C(O)c2nc(-c3csc4ccccc34)cs2)ccc1F (stereo unspecified) | 0 | . | 3594 | 2 | 0
O=c1[nH][nH]c2c1C(c1ccc(Cl)c(Cl)c1)OC(CCc1ccccc1)C2 (stereo unspecified) | -5 | . | 5857 | -1 | 0
CC(NS(=O)(=O)c1ccc(F)cc1)C(c1cccs1)N1CCN(C)CC1 (stereo unspecified) | -4 | -10 | 24274* | 0 | -3
CCCCN(CC)Cc1c(O)ccc2c3c(c(=O)oc12)CCC3 | . | -5 | . | . | .
O=C(NCc1cccs1)c1noc2c1CCCC2 | -4 | 0 | 11822 | -4 | -2
